Screening data deposited in PubChem BioAssay by National Center for Advancing Translational Sciences (NCATS).
HCV inhibitor: qHTS Assay for Inhibitors of Hepatitis C Virus (HCV); 340,000 tested, 3.4% active; Huh7.5.1 HCVcc-Cre infection, luciferase reporter, 44 h; Potency, µM (titrated, usually from 41.8 µM), inactives show at the top dose activity change, negative = inhibition, usual class: inhibitors; also: potency is read from the fitted curve at half-maximal effect; % is scaled to controls: 0 for no effect and ±100 for the full control effect
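Infectious HCV cell culture screen: compound-treated cells (1,000/well, pre-plated 4 h) are infected with HCVcc-Cre at roughly 0.5 moi and grown 44 h. Infection is quantified by luciferase signal after 15 min substrate incubation at room temperature.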
AMA1 RON2 block: qHTS for Inhibitors of AMA1-RON; Towards Development of Antimalarial Drug Lead: Primary Screen. Plasmodium falciparum AMA1 (3D7) - RON2 peptide interaction. AlphaScreen AMA1-biotinylated RON2 peptide binding. Potency, µM (doses to about 58.2 µM), without a hit: at the top dose activity change, negative = inhibition, hits mostly inhibitors. 360,000 tested, 0.2% active. AID 720542, 2013;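 also: potency is read from the fitted curve at half-maximal effect; 0% = vehicle wells and -100% = peptide control; nearly all actives have a fitted effect of over 45% in size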
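AMA1 (3D7) with his tag at 25 nM final met compounds first, then biotinylated RON2 peptide at 25 nM; detection used donor plus acceptor beads, 10 µg/mL apiece, read by AlphaScreen after 30 min at room temperature.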
Pf growth 48h: Primary qHTS for delayed death inhibitors of the malarial parasite plastid, 48 hour incubation; P. falciparum luciferase growth in erythrocytes, 48 h; 310,000 tested, 5.9% active; Potency, µM (series often up to 28.7 µM), without a hit: at the top dose activity change, negative = inhibition, hits mostly inhibitors; also: potency is read from the fitted curve at half-maximal effect; % is scaled to controls: 0 for no effect and ±100 for the full control effect
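Read-out is firefly luciferase luminescence from an integrated reporter in P. falciparum, so falling signal marks reduced parasite growth. Infected erythrocytes were at 2% hematocrit and 0.1% parasitemia (final) in Albumax-supplemented RPMI 1640.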
Pf growth 96h: Primary qHTS for delayed death inhibitors of the malarial parasite plastid, 96 hour incubation; AID 504834, 2011; Potency, µM (titrated, usually from 28.7 µM), for inactives: at the highest dose activity change, negative = inhibition, actives largely listed as inhibitors; P. falciparum luciferase reporter growth, 96 h; 320,000 tested, 6.9% active; also: potency is read from the fitted curve at half-maximal effect; % is scaled to controls: 0 for no effect and ±100 for the full control effect
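Two parasite generations (96 h, 37 C, 5% CO2) of compound exposure in infected erythrocytes (0.05% parasitemia, 2% hematocrit). Luciferase-reporter P. falciparum; decreased luminescence indicates inhibited growth, aimed at apicoplast-acting delayed death.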
Shiga inhibitor: A qHTS for Small Molecule Inhibitors of Shiga Toxin | 290,000 tested, 9.2% active | Vero cells, Shiga toxin protein synthesis inhibition reporter | inhibition, % at 38.7 µM | AID 2315, 2010; in the data active = inhibition mostly above about 28%, no sharp cut-off; inactive = mostly below about 43%; also: 0% is about no effect
Cycloheximide cs: Cycloheximide Counterscreen for Small Molecule Inhibitors of Shiga Toxin; cell reporter, cycloheximide protein synthesis inhibition counterscreen; max response, %; 300,000 tested, 12% active; in the data active = max response mostly above about 13%, no sharp cut-off; inactive = mostly below about 14%; also: read at 38.3 µM for the half of the compounds with a filed dose; 0% is about no effect
* marks the source's active call; other numbers are inactive results; ? = inconclusive; · = no result given; [ ] = another dose, or the depositor's remark. Hits are enriched below; roughly 21% of the tested compounds scored in any of these assays. Unless noted, calls follow the shape of the dose curve; as a rule, active = well fitted curve in the direction sought with a large enough effect; inconclusive = small, poorly fitted or top-dose-only effect, or another doubt; inactive = no such curve, though single readings can be large; an effect the other way counts as inactive or inconclusive.

SMILES | HCV inhibitor | AMA1 RON2 block | Pf growth 48h | Pf growth 96h | Shiga inhibitor | Cycloheximide cs
O=C(NCc1cccnc1)Nc1ccc(Cl)cc1 | 3% | 10% | 6% | ? | 22 | 18*
O=C1N/C(=C/c2ccc(N3CCCC3)cc2)C(=O)N1c1ccccc1 | 1% | -14% | 77% | ? | 49* | 17*
Cn1c(NCCCN2CCOCC2)nc2c1c(=O)n(Cc1ccc(Cl)c(Cl)c1)c(=O)n2C | ? | -11% | 13µM* | · | -5 | -3
CN=C(NC1CCCCC1)c1ccc([N+](=O)[O-])cc1 | -13% | -4% | 18% | -11% | -4 | 1
CCOC(=O)C1CCCN(C(=O)c2cc(COc3ccc(C)nc3)on2)C1 (centres undefined) | 8.9µM* | -9% | 11% | -8% | 73* | 51*
CSc1cccc(NC(=O)CCCn2c(=O)c3cccn3c3cccnc32)c1 | ? | -16% | ? | 11% | 16 | 9
COc1ccccc1-c1nn2c(C3COc4ccccc4O3)nnc2s1 (centres undefined) | -19% | 6% | 14% | 3.7µM* | 6 | 10
CCn1cc(C(=O)NC(C)C23CC4CC(CC(C4)C2)C3)cn1 (centres undefined) | -3% | ? | ? | 5.2µM* | -3 | -3
NC(=O)C1CCN(C(=O)CCC(=O)N2CCOc3ccc(Cl)cc32)CC1 | 17% | -3% | 11% | ? | 2 | -1
O=C(NCc1cccnc1)c1c[nH]c2cc3c(cc2c1=O)OCCO3 | ? | 14% | ? | ? | 145* | 35*
Clc1cccc(-c2nnc(-c3ccccc3)o2)c1 | ? | 6% | 121% | -1% | 59* | 36*
Cc1cccc(C(=O)NCC(=O)NNC(=O)c2ccccc2O)c1 | 31% | -4% | 6% | 31% | · | ·
O=C(CO/N=C1\CCCc2nonc21)Nc1ccccc1Cl | -5% | 0% | ? | -28% | 18 | 10
O=c1[nH]c2cc3c(cc2cc1CN(Cc1cccs1)Cc1nnnn1Cc1ccco1)OCCO3 | -3% | -8% | ? | 12µM* | 12 | -4
COc1cccc(CN2CCC(n3nccc3NC(=O)CCOc3ccccc3)CC2)c1 | -10% | -11% | ? | 3.3µM* | -8 | -2
CCCCN(C)C(=O)c1cc2c(Cl)nc3ccccc3c2s1 | -1% | -12% | -10% | 34% | 6 | 5
COC(=O)C1CSC(C(=O)OC)N1C(=O)CN1CCN(c2ccccc2)CC1 (centres undefined) | 0% | -6% | -5% | ? | -5 | -1
CSCCC(NC(=O)c1ccco1)C(=O)N1CC=C(c2ccccc2)CC1 (centres undefined) | · | -6% | -16% | -20% | -3 | 13
C=CCn1cccc(C(=O)Nc2ccc(F)cc2)c1=O | ? | 2% | 100% | 98% | 63* | 39*
O=C(NC1CCCCC1)c1cc2nc(-c3ccco3)cc(C(F)(F)F)n2n1 | -8% | 2% | 2% | 17% | 5 | -2
CCOC(=O)c1cc(OC(C)=O)c2ccc(OC)c(OC)c2c1 | · | 27% | · | · | · | ·
CCOC(=O)c1cc2n(n1)C(C(F)(F)F)CC(C)N2 (centres undefined) | 3% | -3% | 46% | · | 13 | 12*
COc1ccc(N2CCN(C(CNS(=O)(=O)c3ccccc3)c3ccccc3)CC2)cc1 (centres undefined) | -26% | ? | -21% | -12% | 11 | -3
CCCCNC(=O)Nc1ccc2c(c1)N(C)C(=O)c1ccccc1S2 | -16% | -2% | ? | 3.3µM* | -6 | 2
CCS(=O)(=O)n1nc(-c2ccc(C)cc2)nc1N | -1% | -14% | 8% | · | 9 | 9.4*
SMILES | HCV inhibitor | AMA1 RON2 block | Pf growth 48h | Pf growth 96h | Shiga inhibitor | Cycloheximide cs
CC[C@@H](C(=O)[C@@H](C)[C@@H](O)[C@H](C)CCc1ccc(C)c(O)c1C(=O)O)[C@H]1O[C@](CC)([C@H]2CC[C@](O)(CC)[C@H](C)O2)C[C@@H]1C | 1.8µM* | 0% | 0.093µM* | ? | 9 | 5
C/C(=N/NC(=O)c1ccco1)c1cccc(NC(=O)c2ccc(C)s2)c1 | -1% | 27% | 66% | 34% | 68* | 56*
CCN(CC)S(=O)(=O)c1ccc(N2CCc3ccccc3C2)nc1 | -21% | 8% | ? | -23% | 26 | 37*
COC(=O)C[C@](O)(CCCC(C)(C)O)C(=O)O[C@@H]1C(OC)=C[C@]23CCCN2CCc2cc4c(cc2[C@H]13)OCO4 | · | · | 0.0095µM* | 0.0067µM* | · | ·
CCc1ccc(OCC(=O)O/N=C(\N)c2ccccn2)cc1 | -1% | 38% | 161% | 176% | 85* | 54*
N#CCC(=O)Nc1ccc(C(=O)OCC(=O)N(C2CCCCC2)C2CCCCC2)cc1 | -19% | -11% | 12µM* | ? | -5 | 6
Cc1ccc(C)c(OCc2cc(C(=O)N3CCN(c4ccccc4)CC3)no2)c1 | ? | -9% | 4% | -8% | 98* | 93*
O=C(NCCCN1CCOCC1)c1ccc(Sc2ccc(Br)cc2)c([N+](=O)[O-])c1 | ? | 2% | 3% | 15µM* | -2 | -4
COc1ccc(NC(=O)C2c3ccccc3OCC(=O)N2Cc2ccco2)cc1 (centres undefined) | · | 4% | · | · | · | ·
CC1=[N+](CC(=O)c2ccccc2)CCn2cccc21 | ? | 2% | ? | 25% | 58* | 34*
COc1ccc(N/C(C)=C/C(=S)Nc2ccccc2)cc1 | -4% | 33% | 45% | 41% | 43* | 32*
Cc1ccc(C(CNC(=O)C(=O)Nc2ccc3c(c2)OCCO3)N2CCN(C)CC2)cc1 (centres undefined) | 16% | 5% | 7.4µM* | -1% | · | ·
CCOC(=O)c1c(Cc2ccccc2)c[nH]c1C | 9% | 0% | 32% | 4% | 61* | 31*
CSc1ccccc1C(=O)NCCOc1cccc(C)c1 | -6% | -2% | -32%[1.15 µM] | 2% | 26 | -7
O=C(O)c1ccc2c3c(cccc13)C(=O)N(c1cccc3ccccc13)C2=O | -1% | -1% | -3% | 47% | 5 | 3
COc1cc(NC(=O)c2ccc(Cl)cc2)c(OC)cc1NC(=O)CN1CCCCC1 | 7.9µM* | ? | -18% | -16% | 14 | 21
CCc1nc(SCc2ccc(C(=O)OC)o2)n[nH]1 | 5% | -10% | 11% | 10% | 8 | 6
CCCn1c(SC(C)C(=O)NC2CCCC2)n[nH]c1=O (centres undefined) | 15% | -7% | 7% | 36% | · | ·
COCCN1CCN(C(=O)c2cc(COc3ccc(F)c(F)c3)on2)CC1 | · | -7% | 14% | ? | 26 | 27*
